Hits are enriched below; roughly 2.6% of the tested compounds scored in any of these assays.
PABP polyA inh – blocks human PABP binding to poly(A) RNA; fluorescence polarization; AID 2014; P11940; hit rate 1% among 290,000; calls only at 35 µM;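 note: calls also rest on retests at 20 µM and on dose response follow-up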
Target sequence (P11940 whole entry, looked up): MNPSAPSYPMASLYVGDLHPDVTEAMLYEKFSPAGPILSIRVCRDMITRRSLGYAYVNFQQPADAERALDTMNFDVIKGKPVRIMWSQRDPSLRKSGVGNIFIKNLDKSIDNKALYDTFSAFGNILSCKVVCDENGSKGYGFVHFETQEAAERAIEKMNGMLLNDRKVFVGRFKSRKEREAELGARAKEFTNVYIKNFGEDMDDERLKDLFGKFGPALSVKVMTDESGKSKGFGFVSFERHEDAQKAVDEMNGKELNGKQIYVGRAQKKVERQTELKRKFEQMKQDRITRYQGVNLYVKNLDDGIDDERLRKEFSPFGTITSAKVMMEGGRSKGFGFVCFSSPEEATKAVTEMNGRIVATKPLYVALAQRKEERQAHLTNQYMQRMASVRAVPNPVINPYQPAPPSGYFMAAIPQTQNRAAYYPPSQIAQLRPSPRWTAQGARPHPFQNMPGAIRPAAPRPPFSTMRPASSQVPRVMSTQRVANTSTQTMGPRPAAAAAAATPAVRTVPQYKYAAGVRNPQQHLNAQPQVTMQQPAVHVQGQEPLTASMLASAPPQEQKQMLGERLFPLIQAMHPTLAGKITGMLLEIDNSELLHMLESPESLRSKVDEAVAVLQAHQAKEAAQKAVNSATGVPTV
PHOSPHO1 inh – inhibitors of human PHOSPHO1 phosphatase; inhibition, % at 13.3 µM; Q8TCT1; hit rate 1.1% among 290,000; recombinant PHOSPHO1, absorbance phosphatase assay; in the data active = inhibition above about 60%
A3G deaminase – blocks human APOBEC3G single-stranded DNA deamination; Q9HC16; recombinant A3G, ssDNA deamination FAM/TAMRA fluorescence; inhibition, % at 20 µM; hit rate 0.28% among 330,000; AID 493012;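 active = inhibition of at least 40% at 20 µM, with no more than 30% in the related APOBEC3A deaminase screen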;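 note: plate controls were DMSO wells with A3G for no effect and wells lacking A3G enzyme for full effect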
PABP1 MLLE inh – inhibitors of microRNA-mediated deadenylation, human PABP1 MLLE binding | hit rate 0.36% among 360,000 | AID 588489 | P11940 | inhibition, % at 20 µM | GST-MLLE / FITC-PAM2 fluorescence polarization; in the data active = inhibition above about 35%, passing the limit was not always enough;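 note: plate controls were DMSO wells with GST-MLLE for no effect and wells lacking GST-MLLE protein for full effect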
eIF4H inh – inhibitors of RNA binding by human eIF4H; Q15056; eIF4H fluorescence polarization binding assay; inhibition, % at 35 µM; hit rate 0.94% among 290,000; AID 2012;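 note: calls also rest on retests at 20 µM and on dose response follow-up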
APOBEC3A inh – inhibitors of human APOBEC3A DNA deaminase; P31941; recombinant A3A, FAM/TAMRA ssDNA deamination fluorescence; inhibition, % at 20 µM; hit rate 0.41% among 330,000; AID 493011;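 active = at least 40% inhibition at 20 µM here, with at most 30% in a related deaminase screen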;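 note: plate controls were A3A with DMSO for no effect and wells lacking A3A enzyme for full effect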
* hit, by the source's call; i = inactive; x = not tested or not shown; + = active, no number. Unless noted, the rule behind the calls is not given here.

SMILES	PABP polyA inh	PHOSPHO1 inh	A3G deaminase	PABP1 MLLE inh	eIF4H inh	APOBEC3A inh
Clc1ccc2ccc3cccnc3c2n1	i	61*	-7	-6	-4	-2
CCOC1=NS(=O)(=O)c2ccccc21	i	-4	-4	7	4	-1
OC(c1ccccc1)(c1nc(-c2cccc(F)c2)cs1)C(F)(F)F (stereo unspecified)	x	x	x	5	x	x
CC(=O)Nc1ccc(N/C(C)=C/C(=O)c2cccnc2)cc1	i	8	-5	-1	7	0
CCOC(=O)CN(C(=O)CSc1nnc(COc2ccc(OC)cc2)n1C)c1ccccc1	i	74*	-4	-12	-1	1
COc1ccc(S(=O)(=O)N2CCCC2CNC(=O)C(=O)NCc2cccs2)cc1 (stereo unspecified)	x	x	-9	-6	x	-2
Cc1ccc(NC(=O)CSC2=C(C#N)C(c3ccc4c(c3)OCO4)C3=C(CCCC3=O)N2)c(C)c1 (stereo unspecified)	i	72*	3	-37	5	1
FC(F)(F)c1ccccc1-c1ccc2nncn2c1	x	x	x	-7	x	x
O=C1c2ccccc2C(O)(c2ccccc2)N1c1ccc([N+](=O)[O-])cc1Cl (stereo unspecified)	x	x	x	-2	x	x
COc1ccc(Br)cc1C1NC(=O)c2c(sc3c2CCN(C)C3)N1 (stereo unspecified)	+	17	x	-33	100*	x
Cc1ccc(NC(=O)c2ncn(CC(=O)NCc3ccccc3)n2)cc1C	x	x	0	16	x	-1
CCOC(=O)c1cc2c(=O)n3ccccc3nc2n(Cc2ccco2)c1=NC(=O)c1ccccc1OCC	i	-33	7	-1	90*	4
CN(C)CCC#CC(O)(c1ccccc1)c1ccccc1	+	3	-1	4	6.6*	0
O=C1N/C(=C/c2cccs2)C(=O)N1Cc1ccccc1F	i	47	-4	-9	7	-2
N=c1c(C(=O)NCc2ccc(F)cc2)cc2c(=O)n3ccccc3nc2n1CC1CCCO1 (stereo unspecified)	i	31	-3	-15	-4	1
Cc1[nH]c(-c2ccc(F)cc2)cc1C(=O)N1CCN(c2ccccc2)CC1	i	44	-7	-6	4	-4
Cc1cc(C)cc(NC(=O)C2CCCN2C(=O)Oc2ccccc2)c1 (stereo unspecified)	i	5	-3	-4	-2	3
COc1ccc(Cl)cc1NC(=O)CN(C(=O)c1ccco1)C1CCCCC1	i	-20	-6	36*	1	-5
CC(=O)N1N=C(c2ccc(C)cc2)OC1c1cccnc1 (stereo unspecified)	i	61*	-10	1	6	3
CC(Sc1nnc(C2CC2)n1C)C(=O)Nc1ccc(N2CCOCC2)cc1 (stereo unspecified)	x	x	-4	10	x	3
Cc1ccccc1Nc1nc(N)[nH]c(=O)c1N=O	x	x	x	45*	x	x
CCCCn1c(SCC(=O)N2CCN(c3ccccc3)CC2)nc2ccsc2c1=O	i	78*	-2	-16	-1	1
O=C(CCN1CCC2CCC(C2)C1)c1ccccc1 (stereo unspecified)	x	x	x	42*	x	x
O=C(O)c1cnn(-c2ccccc2)c1-c1ccncc1	i	29	9	4	57*	34
COCCNC(=O)c1cc2c(=O)n3cccc(C)c3nc2n1C	i	33	1	-5	-11	3
O=C1CC[C@@H](CN(Cc2ccccc2)Cc2cn[nH]c2-c2cc3ccccc3o2)N1	i	32	-7	17	0	5
O=C(NC1CCCC1)C1CCN(C(=O)c2ccc(Cl)cc2)CC1	i	10	5	-13	-6	3
O=c1[nH]c(CN2CCc3ccccc32)nc2scc(-c3cccs3)c12	i	64*	11	-15	23	2
O=C(O)CSc1c(-c2ccccc2)c2cc(Cl)ccc2[nH]c1=O	i	-11	-6	1	-3	-2
c1cncc(-c2nc3ccccc3o2)c1	+	-3	-2	6	52	3
